Experimental data from PubChem BioAssay (EPA / NIEHS).
Activity calls are given as the source filed them. How the source made its calls: active means hit-call score of the fitted dose curve at least 0.9, where 1 is the maximum; inactive means score below 0.9.

The compounds below were run on UDP glucuronosyltransferase (UGT1A1), UGT1A1 (gene 54658) (assay: LTEA_HepaRG_UGT1A1: Life Technologies and Expression Analysis (LTEA) Assay for UDP glucuronosyltransferase (UGT1A1) using HepaRG (AID 2283538)). Details: mRNA level, 48 h; actives raise or lower the signal.
Protocol: LTEA_HepaRG is a cell based, multiplexed-readout assay that uses HepaRG, a human liver cell line, with measurements taken at 48 hours after chemical dosing on a 96-well plate.LTEA_HepaRG_UGT1A1 is one of 102 assay component(s) measured in the LTEA HepaRG cell culture assay. It is a marker of Steatosis/NR mediated metabolism.Data from the assay component LTEA_HepaRG_UGT1A1 was analyzed into 1 endpoint. This assay endpoint, LTEA_HepaRG_UGT1A1, was analyzed with bidirectional fitting relative to DMSO as the negative control and baseline of activity. Using a type of inducible reporter, measures of mRNA induction for gain or loss-of-signal activity can be used to understand regulation of transcription factor activity. To generalize the intended target to other relatable targets, this assay endpoint is annotated to the transferase intended target family, where the subfamily is glucuronosyltransferase.
A total of 1060 chemcials from the ToxCast library were tested in eight-point concentration-response experiments. Cell culture and cytotoxicity assays were conducted at Thermo Fisher Scientific's Custom Services facility (Madison, WI). A single lot of human HepaRG cells (Thermo Fisher Scientific, Frederick, MD) was used for the cell culture experiments. 96-well format collagen type I coated plates of human HepaRG cells were prepared using established methods. Briefly, cryopreserved HepaRG cells were thawed, plated at a density of approximately 100,000 cells/well in HepaRG Thaw, Plate, and General Purpose media (HPRG770, Thermo Fisher Scientific), and incubated for 48 hours. 0.5% DMSO was selected as vehicle control to balance the requisite need of DMSO in HepaRG cultures to maintain differentiation (for example, baseline metabolism, proportions of hepatocytes vs. cholangiocytes), while enabling further hepatic receptor pathway activation (for example, PXR and CAR) in response to chemical exposure. 48 hours after plating, the culture medium was replaced with HepaRG Serum-Free Incudtion Media. Cells were exposed to each test chemical in duplicate and maintained in CO2 incubators for another 48 hours. Chemical plates were thawed to room temperature and 200x concentrations of treatment groups were prepared. 8-point conentration-reponse curves were made with the highest exposure at 100 uM, followed by half-log dilutions, all in 0.5% DMSO. Each test plate contained variouse controls, induction positive controls (1mM phenobarbital), cytotoxicity positive controls ([…] aflatoxin B1), vehicle controls (0.5% DMSO), and total lysis controls (0.5% DMSO). Cell morphology images were taken using an Essen IncuCyte FLR automated microscope, with six 96-well plates imaged in about 24 minutes. Images were captured and exported and JPEG files. Spent culture media was transfered to black-well plates for the LDH assay, and remaining media was sorted at -80 C for later use. Cells were treated with RLT buffer and frozen until shipped for gene expression analysis. Total RNA was isolated from the cell suspension in 75 uL of Buffer RLT (Qiagen, Germantown, MD 20874) by Quintiles/Expression Analysis (Durham, NC) using a custom isolation procedure. Total RNA from each plate well was transferred to a preamplification plate. Fluidigm's 96.96 Dynamic ArrayTM (Fluidigm, Amsterdam, the Netherlands) technology was used for gene expression analyses by quantitative reverse transcription polymerase chain reaction (qRT-PCR, performed by Quintiles/Expression Analysis, Durham, NC)89. Standard TaqManTM Assays (Applied Biosystems/ThermoFisher Scientific, Foster City, CA) were used to assess the expression of 93 genes selected based on their selectivity and sensitivity to important hepatic receptors known to be modulated by environmental chemicals; importance in human hepatocyte functionality; and hepatotoxicity. […]

**Q.** `CCC(C)c1cc([N+](=O)[O-])cc([N+](=O)[O-])c1O` (stereo not given) was tested. Which AC50 did it give?
**A.** 1.83 µM (active)

**Q.** With `O=S(=O)(O)C(F)(F)C(F)(F)C(F)(F)C(F)(F)F` as the compound, how does the outcome read?
**A.** inactive

**Q.** For `CCOCCOC(C)=O`, which outcome is on record?
**A.** inactive

**Q.** For `Clc1ccc(C(c2ccccc2Cl)C(Cl)(Cl)Cl)cc1` (stereo not given), which AC50 is on record?
**A.** 0.818 µM (active)

**Q.** How did the AC50 turn out when `CCC(C)(CC)c1cc(NC(=O)c2c(OC)cccc2OC)on1` was run?
**A.** 2.8 µM (active)

**Q.** For `CN(C)c1nc(=O)n(C2CCCCC2)c(=O)n1C`, which outcome is on record?
**A.** inactive

**Q.** Which outcome does the source give for `COS(=O)(=O)OC` here?
**A.** inactive

**Q.** For `CC#Cc1cc(C)nc(Nc2ccccc2)n1`, which AC50 is on record?
**A.** 8.68 µM (active)

**Q.** How did the outcome turn out when `c1ccc(-c2ccccc2)cc1` was run?
**A.** inactive

**Q.** With `ClC1=C(Cl)[C@]2(Cl)[C@@H]3[C@H]4C[C@H]([C@@H]5O[C@H]45)[C@@H]3[C@@]1(Cl)C2(Cl)Cl` as the compound, how does the AC50 read?
**A.** 2.04 µM (active)

**Q.** How did the AC50 turn out when `CCOC(=O)C(O)(c1ccc(Cl)cc1)c1ccc(Cl)cc1` was run?
**A.** 67.4 µM (active)

**Q.** For `Cc1cc2c3c(c1)C(c1ccccc1)=N[C@@H](NC(=O)c1ccncc1)C(=O)N3CC2`, which AC50 is on record?
**A.** 4.99 µM (active)

**Q.** How did the AC50 turn out when `NS(=O)(=O)C(F)(F)C(F)(F)C(F)(F)C(F)(F)C(F)(F)C(F)(F)C(F)(F)C(F)(F)F` was run?
**A.** 10.1 µM (active)

**Q.** For `CCCCCCCCOC(=O)c1ccccc1C(=O)OCCCCCCCC`, which outcome is on record?
**A.** inactive

**Q.** How did the outcome turn out when `CCC(C)(c1ccc(O)cc1)c1ccc(O)cc1` was run?
**A.** inactive

**Q.** Which outcome does the source give for `C=CC(=O)NCNC(=O)C=C` here?
**A.** inactive

**Q.** Which outcome does the source give for `Oc1ccc(Cl)cc1Cl` here?
**A.** inactive

**Q.** Which outcome does the source give for `Cc1ccccc1O` here?
**A.** inactive

**Q.** With `Cc1ccccc1CO[C@@H]1C[C@@]2(C(C)C)CC[C@]1(C)O2` as the compound, how does the AC50 read?
**A.** 14.9 µM (active)

**Q.** With `Clc1ccc(Cl)cc1` as the compound, how does the outcome read?
**A.** inactive

**Q.** For `Cc1ccc(O)c(C)c1`, which outcome is on record?
**A.** inactive

**Q.** Which AC50 does the source give for `N#Cc1ccc(N(CC(N)=O)CC(F)(F)F)cc1C(F)(F)F` here?
**A.** 22.6 µM (active)

**Q.** For `CCCCCCCCCC[N+](C)(C)CCCCCCCCCC`, which outcome is on record?
**A.** inactive

**Q.** `ClC1=C(Cl)[C@]2(Cl)[C@@H]3[C@@H](Cl)[C@H]4O[C@H]4[C@@H]3C1(Cl)C2(Cl)Cl` was tested. Which AC50 did it give?
**A.** 2.1 µM (active)

**Q.** `CN(C)CCO` was tested. Which outcome did it give?
**A.** inactive

**Q.** With `c1cc2ccc3cccc4ccc(c1)c2c34` as the compound, how does the AC50 read?
**A.** 10.7 µM (active)

**Q.** With `CC(C)C(=O)OCC(C)(C)C(OC(=O)C(C)C)C(C)C` (stereo not given) as the compound, how does the outcome read?
**A.** inactive

**Q.** Which outcome does the source give for `CC(C)(c1ccccc1)c1ccc(O)cc1` here?
**A.** inactive

**Q.** With `O=NN(c1ccccc1)c1ccccc1` as the compound, how does the outcome read?
**A.** inactive

**Q.** `Oc1c(Cl)c(Cl)c(Cl)c(Cl)c1Cl` was tested. Which AC50 did it give?
**A.** 3.76 µM (active)

**Q.** For `CCCN(CCC)N=O`, which outcome is on record?
**A.** inactive

**Q.** `CC(c1ccc(O)cc1)(c1ccc(O)cc1)c1ccc(O)cc1` was tested. Which AC50 did it give?
**A.** 68.9 µM (active)

**Q.** `O=C(N[C@H]1CN2CCC1CC2)c1cc2ccoc2cn1` was tested. Which outcome did it give?
**A.** inactive

**Q.** With `Cc1cc(-c2ccc(N)c(C)c2)ccc1N` as the compound, how does the AC50 read?
**A.** 26.7 µM (active)

**Q.** Which outcome does the source give for `Cc1cccc([N+](=O)[O-])c1` here?
**A.** inactive

**Q.** `Cc1ccccc1[N+](=O)[O-]` was tested. Which outcome did it give?
**A.** inactive

**Q.** With `C1CC2OC2CC1C1CO1` (stereo not given) as the compound, how does the outcome read?
**A.** inactive

**Q.** With `C[C@]12CCC(=O)C=C1CC[C@@H]1[C@@H]2CC[C@]2(C)C(=O)CC[C@@H]12` as the compound, how does the AC50 read?
**A.** 13.1 µM (active)

**Q.** Which AC50 does the source give for `CO/C=C(/C(=O)OC)c1ccccc1COc1cccc(C(F)(F)F)n1` here?
**A.** 20.5 µM (active)

**Q.** How did the outcome turn out when `COc1ccc(O)c(C(C)(C)C)c1` was run?
**A.** inactive
